Assay outcomes (PubChem)
This is a sample that favours compounds with a hit; in the whole collection about 14% have one here.
HSD17B inhib: inhibitors of human HSD17B10 dehydrogenase; 75,000 tested, 7.6% active; recombinant HSD17B10, NADH fluorescence kinetic; Potency, µM (top dose mostly 57.1 µM), for the others: at the top dose activity change, negative = inhibition, actives largely listed as inhibitors;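 note: the protocol describes HADH2 (HSD17B10) and not the HSD17B4 of the title; potency is the fitted concentration of half-maximal effect; % is set by controls: 0 for no effect and ±100 for the full control effect; nearly all actives have a fitted effect of over 70% in size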
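His-tagged E. coli-expressed HADH2 at 20 nM in 100 mM Tris-HCl pH 9.0 with 0.01 % Tween-20, preincubated 15 min with compound at room temperature. Reaction with 1 mM NAD+ and 90 uM beta-hydroxybutyryl coenzyme A; NADH fluorescence (360/450 nm) read kinetically over 4 min, last minus first point.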
AID923: qHTS Assay for Allosteric/Competitive Inhibitors of Caspase-1: Spectroscopic Profiling in AFC Spectral Region; 75,000 tested, 1.1% active; Potency, µM (top dose mostly 57.5 µM), for inactives: at the top dose fluorescence increase, hits mostly activators; compound fluorescence, AFC spectral region (405/520 nm); note: potency is the fitted concentration of half-maximal effect; 0% is about no effect
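Compound autofluorescence profiled at 405 nm ex/520 nm em during kinetic caspase 1 run (50 nM enzyme, 5 uM Ac-WEHD-AFC, HEPES pH 7.5, 10 mM DTT). Titration up to 57 uM; baseline from regression intercept, normalized to AFC standard curve.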
HADH2 inhib: blocks human hydroxyacyl-CoA dehydrogenase type II; Q99714; AID 886; 73,000 tested, 3.4% active; Potency, µM (titrated, usually from 57.1 µM), without a hit: at the top dose activity change, negative = inhibition, hits mostly inhibitors; recombinant HADH2, NADH fluorescence, beta-hydroxybutyryl-CoA; note: potency is the fitted concentration of half-maximal effect; % is set by controls: 0 for no effect and ±100 for the full control effect; nearly all actives have a fitted effect of over 60% in size
Target sequence (Q99714 whole entry, looked up, one chain of several): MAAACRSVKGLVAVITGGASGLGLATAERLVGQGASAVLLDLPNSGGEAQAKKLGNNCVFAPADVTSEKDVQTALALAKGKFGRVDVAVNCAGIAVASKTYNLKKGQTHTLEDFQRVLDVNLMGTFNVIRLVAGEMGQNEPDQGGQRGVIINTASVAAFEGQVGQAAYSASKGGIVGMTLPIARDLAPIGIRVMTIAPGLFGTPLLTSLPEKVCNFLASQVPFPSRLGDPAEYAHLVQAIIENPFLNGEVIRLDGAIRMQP
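NADH fluorescence (ex 360/em 450 nm) read every 30 s for 4 min; activity taken as last-minus-first time point difference. Enzyme 20 nM, NAD+ 1 mM, beta-hydroxybutyryl-CoA 90 uM, pH 9.0 Tris buffer.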
A350 fluor: compound fluoresces in the Alexa 350 spectral region. Compound autofluorescence, 340/450 nm, Alexa 350 dye-equivalents; hits give high values. max dye-equivalent concentration, M. 59,000 tested, 11% active. AID 590; in the data active = max dye-equivalent concentration above about 10 nM; inconclusive = mostly about 1.1 nM to 9.6 nM
4-MU autofl: compounds fluorescent in 4-MU spectral region | 59,000 tested, 11% active | AID 589 | max dye-equivalent concentration, M | compound autofluorescence, 340/450 nm, 4-MU equivalents; hits give high values; in the data active = max dye-equivalent concentration above about 10 nM; inconclusive = mostly about 1.1 nM to 9.6 nM
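Compounds in 100 mM Tris, pH 8.0, sat 15 min at room temperature before fluorescence was read at 340 nm excitation/450 nm emission; a per-plate six-point 4-MU standard curve converted signals to dye-equivalent concentration at each compound concentration.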
CRE Fsk mod: CRE-bla signaling modulation under forskolin stimulation. AID 662. CHO CRE-bla reporter (cAMP response element driving beta-lactamase), forskolin EC10, beta-lactamase ratio. 71,000 tested, 2.5% active. Potency, µM (highest dose often 38.2 µM), for the others: top-dose activity change, negative = inhibition, hits mostly activators; active = well fitted activation curve with a large enough effect in the signal ratio, with a control signal flat, not every such curve was filed as active; inconclusive = small, poorly fitted or top-dose-only effect, or effect the other way, or a change in a side signal; the % refers to the signal ratio; note: potency is the fitted concentration of half-maximal effect; % of control where 0% means no effect
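Modulation of forskolin-driven signalling is measured in CHO cells carrying a CRE-controlled beta-lactamase reporter. Cells are stimulated with EC10 NKH 477 in the presence of titrated compound for 3 h at 37 °C, then loaded with CCF4 for 2 h at room temperature.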
Starred values were filed as active, the others as inactive; [ ] = another dose, or the depositor's remark. Unless noted, calls come from the whole dose curve; as a rule, active = well fitted curve in the direction sought with a large enough effect; inconclusive = small, poorly fitted or top-dose-only effect, or another doubt; inactive = no such curve, though single readings can be large; an effect the other way counts as inactive or inconclusive.

`CC(NS(=O)(=O)c1ccc(Br)cc1)C(c1cccs1)N1CCN(C)CC1` (stereo not drawn) gave HSD17B inhib 3.5%, AID923 -0.3%, HADH2 inhib 6.3% and CRE Fsk mod -14.0%.
Screening O=C(CCc1nc(-c2cccs2)no1)Nc1cnc2ccccc2c1 returned HSD17B inhib -21.7%, AID923 -0.3%, HADH2 inhib -2.9%, A350 fluor inactive, 4-MU autofl inactive and CRE Fsk mod inconclusive.
Screening Cc1c(N2CCCC2)cc2c(c1NC(=O)c1ccccc1Cl)C(C)(C)CC2(C)C returned HSD17B inhib 0.6%[11.4 µM], AID923 0.6%[11.5 µM], HADH2 inhib 4.8%[11.4 µM], A350 fluor inactive, 4-MU autofl inactive and CRE Fsk mod inconclusive.
Screening CCN(CC)CCOC(=O)C1(c2ccccc2)CCOCC1 returned HSD17B inhib -11.1%, AID923 0.2%, HADH2 inhib 4.4%, A350 fluor inactive, 4-MU autofl inactive and CRE Fsk mod 3.7%.
Screening O=C(CCN1CCN(c2ccc(F)cc2)CC1)Nc1ccc(F)cc1 returned HSD17B inhib -12.7%, AID923 0.5%, HADH2 inhib 1.7%, A350 fluor 1.15e-08M*, 4-MU autofl 1.05e-08M* and CRE Fsk mod inconclusive.
Cc1ccc(CNC(=O)CN2CCC(C(N)=O)CC2)cc1 was read as HSD17B inhib 2.0%, AID923 1.2%, HADH2 inhib -1.6%, A350 fluor 5.67e-08M*, 4-MU autofl 2.9e-08M* and CRE Fsk mod -3.4%.
For CCCSC1=C(C#N)C(c2ccc(OC)cc2)C2=C(CC(C)(C)CC2=O)N1 (stereo not drawn) the results were A350 fluor 8.51e-08M* and 4-MU autofl 4.58e-08M*.
`CCOC(=O)c1[nH]c(C)c(/C(O)=C2\C(=O)C(=O)N(CCN(C)C)C2c2ccco2)c1C` (stereo not drawn) gave HSD17B inhib 1.4%, AID923 0.4%, HADH2 inhib -8.8%, A350 fluor 1.06e-08M*, 4-MU autofl inconclusive and CRE Fsk mod 9.6%.
COC(=O)CCP(=O)(O)Cc1ccccc1CP(=O)(O)CCC(=O)OC was read as HSD17B inhib 13.5%, AID923 2.8%, HADH2 inhib 4.1%, A350 fluor 3.52e-08M*, 4-MU autofl 3.49e-08M* and CRE Fsk mod inconclusive.
`Cc1ccc(-c2nsc3c(N4CCN(C(=O)c5ccco5)CC4)ncnc23)cc1` gave HSD17B inhib 31.6µM*, AID923 0.8%, HADH2 inhib 8.7%, A350 fluor 2.11e-08M*, 4-MU autofl 1.93e-08M* and CRE Fsk mod -2.6%.
CCCCNC(=O)c1c(N)n(/N=C/c2ccccn2)c2nc3ccccc3nc12 was read as HSD17B inhib 1.3%, AID923 0.2%, HADH2 inhib 4.5%, A350 fluor inactive, 4-MU autofl inactive and CRE Fsk mod -7.7%.
`COc1ccc(OC)c(C2CC(=O)c3c([nH]c(C(=O)OCC4CCCO4)c3C)C2)c1` (stereo not drawn) gave HSD17B inhib 5.3%, AID923 0.3%, HADH2 inhib -2.6% and CRE Fsk mod -4.0%.
`Cc1ccc(-c2ccc(=O)n(CC(=O)NCCN3C(C)CCCC3C)n2)cc1` (stereo not drawn) gave HSD17B inhib 31.6µM*, AID923 -0.6%, HADH2 inhib 16.8%, A350 fluor inconclusive, 4-MU autofl inactive and CRE Fsk mod 16.0%.
For Cc1ccnc(NC(=O)CCC(=O)N(CC(=O)NC(C)(C)C)C2CCCC2)c1 the results were HSD17B inhib 3.3%, AID923 0.0%, HADH2 inhib 11.0%, A350 fluor inactive, 4-MU autofl inactive and CRE Fsk mod 3.9%.
Cc1ccc(-c2nc3ncccn3c2NC(=O)C2CC2)cc1 was read as HSD17B inhib 31.6µM*, AID923 11.6%, HADH2 inhib inconclusive, A350 fluor 4.98e-07M*, 4-MU autofl 5e-07M* and CRE Fsk mod 0.9%.
For CCN1CCN(C(=O)c2ccc3c(=O)n(CCC4=CCCCC4)c(=O)[nH]c3c2)CC1 the results were HSD17B inhib inconclusive, AID923 0.4%, HADH2 inhib -7.9%, A350 fluor inconclusive, 4-MU autofl inconclusive and CRE Fsk mod inconclusive.
Screening Cc1ccc(-c2nn3c(-c4ccco4)nnc3c3ccccc23)cc1S(=O)(=O)NCC1CCCO1 (stereo not drawn) returned HSD17B inhib -20.2%, AID923 0.9%, HADH2 inhib 31.7%, A350 fluor 1.07e-08M*, 4-MU autofl inconclusive and CRE Fsk mod inconclusive.
Cn1c(SCC(=O)NCc2ccco2)nnc1-c1ccc(S(=O)(=O)N2CCOCC2)cc1 was read as HSD17B inhib -7.4%, AID923 0.7%, HADH2 inhib -7.3%, A350 fluor inactive, 4-MU autofl inactive and CRE Fsk mod -5.3%.
`Cn1c(C(=O)NCCN2CCCCCC2)cc2c(=O)n(C)c3ccccc3c21` gave HSD17B inhib 31.6µM*, AID923 0.0%, HADH2 inhib inconclusive and CRE Fsk mod inconclusive.
For COC(=O)CCCC(=O)OC the results were HSD17B inhib 6.0%, AID923 0.3%, HADH2 inhib 6.2% and CRE Fsk mod -0.8%.
For N#Cc1nc(-c2ccc(F)cc2)oc1N1CCCC1 the results were A350 fluor 5.67e-08M* and 4-MU autofl 5.14e-08M*.
COc1ccc2c(c1)CCc1c(C(=O)NCCc3ccc(OC)c(OC)c3)noc1-2 was read as HSD17B inhib 7.8%, AID923 0.2%, HADH2 inhib 112.9%, A350 fluor inactive, 4-MU autofl inactive and CRE Fsk mod 16.4%.
COc1cccc(C(=O)Nc2ccc(-c3nnc(-c4ccco4)o3)cc2)c1 was read as A350 fluor 2.45e-08M* and 4-MU autofl 1.84e-08M*.
CCCn1c(N)c(Sc2ccc(Cl)cc2)c(=O)n(CCC)c1=O was read as HSD17B inhib -0.3%, AID923 -1.4%, HADH2 inhib 4.3%, A350 fluor inactive, 4-MU autofl inactive and CRE Fsk mod -13.8%.
`CCOn1c(=O)c(=O)n(OCc2ccccc2)c2ccccc21` gave HSD17B inhib -6.0%, AID923 0.4%, HADH2 inhib 7.2%[11.4 µM] and CRE Fsk mod inconclusive.
COc1cc(O)c(C(=O)c2ccccc2)cc1O was read as HSD17B inhib 12.6µM* and AID923 0.1%.
Screening CCSc1nc2ccccc2n1CC(=O)N1CCCCC1 returned HSD17B inhib 8.8%, AID923 -0.2%, HADH2 inhib -2.7%, A350 fluor inconclusive, 4-MU autofl inactive and CRE Fsk mod 10.6%.
